Assay results reported in PubChem BioAssay AID652054 (National Center for Advancing Translational Sciences (NCATS), 2013).
The whole screen tested about 360,000 compounds, of which about 9,100 (2.5%) were called active. Another 4% or so got no clear call; they are omitted. The list comes from a sample in which actives are over-represented; it also holds similar structures and randomly drawn compounds. Values without a mark were called inactive. No stated cut-off is given here; in the data, active means max response below about -50%; inconclusive means no clear call, values can overlap the other calls; inactive means above that.
On the % scale 0 is the no-effect control and ±100 the full control effect.

Each molecule was assayed against D(3) dopamine receptor (Homo sapiens) (UniProt P35462) (assay: qHTS of D3 Dopamine Receptor Antagonist: qHTS). Conditions: D3R cells, DiscoveRx beta-arrestin luminescence, antagonist mode; active compounds read low.
Chain of D(3) dopamine receptor (Homo sapiens) (P35462 whole entry, looked up): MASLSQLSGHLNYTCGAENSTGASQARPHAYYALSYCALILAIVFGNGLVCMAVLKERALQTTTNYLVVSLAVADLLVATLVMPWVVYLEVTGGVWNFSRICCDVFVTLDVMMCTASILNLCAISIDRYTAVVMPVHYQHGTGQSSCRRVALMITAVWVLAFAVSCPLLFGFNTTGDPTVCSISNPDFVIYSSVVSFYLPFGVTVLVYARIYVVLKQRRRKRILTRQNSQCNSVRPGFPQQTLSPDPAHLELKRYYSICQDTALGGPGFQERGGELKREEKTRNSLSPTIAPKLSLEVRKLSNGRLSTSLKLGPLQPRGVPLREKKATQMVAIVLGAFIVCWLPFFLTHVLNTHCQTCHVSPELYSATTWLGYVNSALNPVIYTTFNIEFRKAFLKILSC
How it was run: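 Cells plated overnight at 1500 cells/well, then exposed to library compounds with dopamine controls for 90 minutes at 37 degrees C. DiscoveRx reagent added for 30–60 minutes at room temperature; luminescence read, quantitative HTS format.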
`O=c1[nH]c(CSc2ncc(-c3ccc(F)cc3)n2Cc2ccco2)nc2ccccc12` gave a max response, negative = inhibition of 11.8%. Work on `CCOc1ccc(CCN2C(=O)C(=O)N([C@@H](Cc3ccc(O)cc3)CN3CCC[C@H]3CN3C(=O)C(=O)NC[C@@H]3CC(C)C)C[C@@H]2Cc2ccccc2)cc1` yielded a max response, negative = inhibition of -23.4%. For `Cc1cccc(NC(=O)CCN2CC(C)CC(C)C2)c1` (stereo not drawn), the max response, negative = inhibition was -1.96%. With `Cc1nc2ccc(C(=O)N/N=C/c3ccc(O)cc3)cc2[nH]1` the max response, negative = inhibition was -78.1% (active). For `CCCCCNC(=O)C(c1ccc(OC)cc1)n1c(=O)c(-c2ccccc2)nc2ccccc21` (stereo not drawn), the max response, negative = inhibition was 3.45%. Molecule `COc1ccc(C(=O)O)cc1S(=O)(=O)NC1CCN(Cc2ccccc2)CC1` has a max response, negative = inhibition of 8.04%. Work on `CC(C)CC1C(=O)N(Cc2cn(CC3CCCCC3)nn2)CCS(=O)(=O)N1Cc1ccc(-c2ccc(Cl)cc2)cc1` (stereo not drawn) yielded a max response, negative = inhibition of -20.8%. `CNc1cnc(-c2cc(OC)c(OC)c(OC)c2)cn1` showed a max response, negative = inhibition of 1.16%. `CN(Cc1c(F)cccc1Cl)C(=O)COC(=O)Cn1cnc2ccccc2c1=O` was tested, and the max response, negative = inhibition was 16%. Work on `CCc1nc2ccc(C(=O)NCCNC(C)=O)cn2c1N(CC)Cc1cccc(Br)c1` yielded a max response, negative = inhibition of 48.8%. `COc1ccc(C(C)C)cc1-c1ccc2nncn2c1` showed a max response, negative = inhibition of -20%. `CCc1nc2ccc(C(=O)N(C)Cc3ccco3)cn2c1N(C)C(=O)Cc1ccccc1` gave a max response, negative = inhibition of 3.24%. In the case of `O=C(Nc1nnc([C@H]2C[C@H](O)[C@@H](CO)O2)s1)c1cccc(Cl)c1`, the max response, negative = inhibition is reported as -110% (active). `CCc1ccc(NC(=O)CN2CCC(C(=O)c3ccc(OC)cc3)CC2)cc1` was tested, and the max response, negative = inhibition was -50.9% (active). Work on `CN1OC[C@@H]2CN(S(=O)(=O)c3cccc4ccccc34)[C@H](c3ccc(N4CCCCC4)cc3)C[C@@H]21` yielded a max response, negative = inhibition of 0%. Molecule `Nc1ncnc2c1ncn2[C@@H]1O[C@H](CNC(=O)[C@H](N)Cc2cccnc2)[C@@H](O)[C@H]1O` has a max response, negative = inhibition of 1.65%. With `COC(=O)c1ccc(CN2C(=O)C(Cc3ccccc3)ON=C2c2ncccc2C)o1` (stereo not drawn) the max response, negative = inhibition was 14.2%. In the case of `OCCC1CN(Cc2ccccc2-c2ccco2)CCN1Cc1ccsc1` (stereo not drawn), the max response, negative = inhibition is reported as -16.3%. For `COc1ccccc1NC(=O)CN1CCN(S(=O)(=O)c2ccc(Br)cc2)CC1`, the max response, negative = inhibition was -9.35%. Molecule `Cc1ccc(CC2(C)C(=O)Nc3ccc(OC(F)(F)F)cc32)cc1` (stereo not drawn) has a max response, negative = inhibition of 0.0703%. `O=C(Nc1ccc(C(=O)O)cc1)/C(=C/c1ccc([N+](=O)[O-])cc1)NC(=O)c1ccccc1` gave a max response, negative = inhibition of -12.4%. Molecule `CC(C)c1cccc(-c2csc(C(O)c3ccccc3)n2)c1` (stereo not drawn) has a max response, negative = inhibition of -27.4%. Molecule `Cc1nc(C(F)(F)F)ccc1C(=O)N1CCC1(C)C(=O)NS(=O)(=O)c1ccc(F)cc1F` (stereo not drawn) has a max response, negative = inhibition of 19.8%. `CCOC(=O)c1c(C)[nH]c(C)c1C(=O)COC(=O)/C=C/c1cccc([N+](=O)[O-])c1` was tested, and the max response, negative = inhibition was 19.7%. Work on `CCN(CC)CCn1c2c(c(SCC(=O)Nc3nc4ccccc4s3)nc1=O)CCCC2` yielded a max response, negative = inhibition of -4.31%. With `Cc1cc(Nc2ccc(C)c(C)c2)n2ncnc2n1` the max response, negative = inhibition was -15.7%. `C[C@@H]1CN([C@@H](C)CO)C(=O)CCCn2nncc2CO[C@H]1CN(C)Cc1ccc(C(F)(F)F)cc1` gave a max response, negative = inhibition of 20.1%. Molecule `O=C(NCc1nnc(SCC(=O)N2CCCCCC2)o1)c1ccc(F)cc1` has a max response, negative = inhibition of -15.6%. For `COc1ccc(-c2ccc3[nH]c4c(c3c2)CCN2C[C@H]3[C@H](C)ON(C)[C@H]3C[C@@H]42)cc1`, the max response, negative = inhibition was -2.08%. `COc1ccc(C(=O)OCC(=O)Nc2cc(C)on2)cc1F` showed a max response, negative = inhibition of 9.93%. For `CC1CC2=C(CC1/C=N/NC(N)=S)C(C)(C)CCC2` (stereo not drawn), the max response, negative = inhibition was -76.3% (active). In the case of `Cc1cccc(C)c1NC(=O)c1ccc(CN2CCc3ccccc3C2)cc1`, the max response, negative = inhibition is reported as -84.7% (active). `COc1ccc(NC(=O)C2Cc3c(-c4ccc(Cl)cc4)ccnc3O2)cc1` (stereo not drawn) showed a max response, negative = inhibition of 28.4%. For `COc1cccc2c1C(=O)c1c(O)c3c(c(O)c1C2=O)CC(O)(C(C)=NNC(=O)c1ccc(Cl)c(Cl)c1)CC3OC1CC(N)C(O)C(C)O1` (stereo not drawn), the max response, negative = inhibition was -50.5% (active). Molecule `Cc1ccc(-c2ccc(/C=C(\C#N)C(N)=S)o2)c([N+](=O)[O-])c1` has a max response, negative = inhibition of -5.05%. For `CS(=O)(=O)N1CCCCC1c1cc(C(=O)NCc2ccccc2)no1` (stereo not drawn), the max response, negative = inhibition was 13.9%. For `O=C(CN1CCOc2ccccc21)N1CCC(Cc2ccccc2)CC1`, the max response, negative = inhibition was 0%. For `CN1CCN(C2Cc3ccc(Cl)cc3Sc3ccc(F)cc32)CC1` (stereo not drawn), the max response, negative = inhibition was -88% (active). `O[C@H]1C[C@H](c2ccc(Cl)cc2)N(Cc2cccs2)C[C@@H]1n1cc(C2CC2)nn1` gave a max response, negative = inhibition of -1.65%. In the case of `CCOC(=O)N1CCN(C(c2ccnc3ccccc23)c2nnnn2-c2c(C)cccc2C)CC1` (stereo not drawn), the max response, negative = inhibition is reported as -7.2%. Molecule `CCCCNC(=O)C[C@@H]1C[C@@]2(C(=O)OCC)CCC=C2N(Cc2cccc3ccccc23)C1=O` has a max response, negative = inhibition of 0%. `O=C(NCCCN1CCN(c2ccccc2F)CC1)C1CCC(=O)N1C1CCCCC1` (stereo not drawn) was tested, and the max response, negative = inhibition was -78% (active). With `CSCCC(c1nnnn1Cc1ccccc1)N1CCN(C/C=C/c2ccccc2)CC1` (stereo not drawn) the max response, negative = inhibition was -87.8% (active).
